These results are taken from PubChem BioAssay AID977607 (Broad Institute, 2014).

Out of some 1,500 compounds screened, about 460 (31%) were called active. About 1% were inconclusive and are not listed.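 How the source made its calls: active means curve reaches 40% activation over neutral controls at an AC40 no higher than the top valid tested concentration; inconclusive means no clear call, values can overlap the other calls; inactive means signal moving opposite to the expected increase, and the rest.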 Not all results are given here. Entries with a potency or affinity are not part of this list.

The nature of the assay: GLuc-reported insulin release enhancers, glucose-stimulated beta cells – cell-based, INS-1E, Gaussia luciferase, luminescence, cherry-pick, set 2, dose response (AID 977607).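 Further: 0% = median of the plate neutral control wells.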 Particulars: INS-1E GLuc insulin secretion reporter, 2-3 h, active compounds read high; at 35 µM, 100% = signal doubled over neutral wells unless noted.
For the compound `CCOC(=O)N1CCN(S(=O)(=O)N2CCCC(C(=O)NCc3cc(OC)ccc3OC)C2)CC1` (stereo not given), the max activation was -20.8% [at 1.2 µM, 100% = signal doubled over neutral wells] (inactive). The figure for `CCOC(=O)c1c(NC(=O)c2ccoc2C)sc(C(=O)N(C)C)c1C` is 12.6% (inactive). The result for `CC(=O)Nc1sc(C)c(C)c1C(=O)OCC(=O)Nc1cc(S(C)(=O)=O)ccc1Cl` reads -22.2% (inactive). The figure for `O=c1[nH]c(CN2CCN(c3ccc(O)cc3)CC2)nc2scc(-c3ccc(Cl)cc3)c12` is -25.6% (inactive); for `CCOc1ccc(C(C)=O)cc1COC(=O)CN1C(=O)NC2(CCCC2)C1=O` it is -28.5% [at 0.005 µM, 100% = signal doubled over neutral wells] (inactive). In the case of `COc1ccc2ccc(=O)oc2c1CC=C(C)C`, the max activation is -13.3% [at 0.015 µM, 100% = signal doubled over neutral wells] (inactive). On to `COc1ccc(CNC(=O)COC(=O)c2cc(C)nc3ccccc23)cc1`, for which the max activation was 16.2% (inactive). On to `CCOC(=O)Cn1c(=O)n(Cc2ccc(OC)cc2)c(=O)c2cccnc21`, for which the max activation is -22.7% [at 0.005 µM, 100% = signal doubled over neutral wells] (inactive). As for `CCOC(=O)c1c(C)[nH]c(C(C)=NNC(=O)c2cccs2)c1C`, the max activation is -42% [at 11 µM, 100% = signal doubled over neutral wells] (inactive).

Turning to `CCOC(=O)c1oc2ccccc2c1NC(=O)c1ccco1`, the max activation is -17.8% [at 0.135 µM, 100% = signal doubled over neutral wells] (inactive). For `CNC(=O)C(=O)NCC1OCCCN1S(=O)(=O)c1ccc(F)cc1C` (stereo not given), the max activation was -17.8% [at 0.005 µM, 100% = signal doubled over neutral wells] (inactive).

As for `CC(C)NC(=O)C1(C)CCN1Cc1cccc(C#N)c1` (stereo not given), the max activation was -13.6% [at 0.0016 µM, 100% = signal doubled over neutral wells] (inactive). As for `Cc1cccc(C(=O)NC(=S)NNC(=O)COc2c(C)cccc2C)c1`, the max activation is -26.2% [at 11 µM, 100% = signal doubled over neutral wells] (inactive).

For `COc1ccc(-c2cccc(C(=O)Nc3ccc(C)cc3)c2)cc1`, the max activation is 26.8% (inactive). The result for `Cc1ccc(-n2nnnc2SCc2ccc(C(=O)O)cc2)cc1C` reads -23.5% [at 3.8 µM, 100% = signal doubled over neutral wells] (inactive); that for `N#CC1=C(N)Oc2nc(-c3ccccc3)[nH]c2C1c1cccnc1` (stereo not given), -20.8% [at 0.005 µM, 100% = signal doubled over neutral wells] (inactive). The result for `N#Cc1sc2nc(C3CC3)cc(-c3ccccc3)c2c1N` reads -14.8% [at 0.015 µM, 100% = signal doubled over neutral wells] (inactive). The result for `O=C1CSC(c2cccc(O)c2)N1Cc1ccccc1` (stereo not given) reads -24.7% [at 0.005 µM, 100% = signal doubled over neutral wells] (inactive); that for `C/C=C/c1ccc(OCCN2C(=O)NC(C)(C)C2=O)c(OC)c1`, -11.4% [at 0.005 µM, 100% = signal doubled over neutral wells] (inactive); that for `CCn1ccc(C(=O)Nc2ccccc2SC)n1`, -10.4% [at 0.046 µM, 100% = signal doubled over neutral wells] (inactive).

`NS(=O)(=O)c1ccc(CNC(=O)c2cc(S(=O)(=O)N3CCOCC3)ccc2N2CCCC2)cc1`: the max activation is -17.8% [at 0.0016 µM, 100% = signal doubled over neutral wells] (inactive). `O=S(=O)(NCc1ccccc1)c1ccc(S(=O)(=O)N2CCCCC2)cc1`: the max activation was -11.7% [at 3.8 µM, 100% = signal doubled over neutral wells] (inactive). The result for `CNS(=O)(=O)c1ccc2c3c(cccc13)C(=O)N2` reads 19.7% (inactive); that for `CC(=O)Nc1cccc(-n2c(=O)n(Cc3ccccc3)c(=O)c3[nH]cnc32)c1`, 18.8% [at 1.2 µM, 100% = signal doubled over neutral wells] (inactive); that for `N#CCCCc1cc2ccccc2cn1`, -14.5% [at 0.046 µM, 100% = signal doubled over neutral wells] (inactive). The result for `COc1cc(/C=N/NC(=O)CNC(=O)c2cccs2)ccc1O` reads -23.7% [at 0.015 µM, 100% = signal doubled over neutral wells] (inactive). For the compound `COc1ccc(/C=N/NC(=O)Cn2cnc3ccccc3c2=O)cc1OC`, the max activation is 23.7% [at 11 µM, 100% = signal doubled over neutral wells] (inactive). With `COc1cc(/C=N/Nc2cc(C)nc(NS(=O)(=O)c3ccc(C)cc3)n2)ccc1O`, the max activation is 36.9% [at 3.8 µM, 100% = signal doubled over neutral wells] (inactive). The figure for `CCNc1nc(CC)nc2c1oc1ccccc12` is -18.9% [at 0.015 µM, 100% = signal doubled over neutral wells] (inactive). Regarding `N#CCc1nn2c(-c3ccccc3)ccnc2c1C#N`, the max activation was -20% [at 0.015 µM, 100% = signal doubled over neutral wells] (inactive).

For the compound `Cc1cccc(-n2c(C)c(C)c3c(N)ncnc32)c1`, the max activation is 29.8% (inactive). Consider `COc1ccc(/C=C/c2nc(C#N)c(NCCN(C)C)o2)cc1OC`, for which the max activation is -15.9% [at 0.42 µM, 100% = signal doubled over neutral wells] (inactive). For `CCOCC(=O)Nc1c(C(=O)OCC)oc2ccccc12`, the max activation is 28.8% [at 3.8 µM, 100% = signal doubled over neutral wells] (inactive). For the compound `Nc1[nH]c(C(=O)c2ccccc2)c(-c2ccncc2)c1C(=O)NCc1cccc2ccccc12`, the max activation is -29.2% (inactive). For the compound `C[C@@H]1CN([C@H](C)CO)C(=O)c2cc(C3=CCCCC3)cnc2O[C@H]1CN(C)C(=O)CN1CCOCC1`, the max activation is -24.7% [at 0.005 µM, 100% = signal doubled over neutral wells] (inactive).
